From the supplement of paper PMC9844399 come the findings set out here.

Structures can show the parent of a compound that is named as a salt. Values without a mark were called inactive.
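Further: High-content confocal imaging of branched-DNA amplified FISH in 384-well plates, Hoechst-defined nuclei, score is well value minus plate DMSO median over DMSO robust SD, four wells per compound.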

The test relates to HeLa. As to the kind of experiment: MALAT1 nuclear FISH intensity, robust Z-score vs DMSO; higher = more nuclear MALAT1 lncRNA, active = -3 or less. The following applies: 10 µM; 6 h.
Turning to `CO[C@H]1O[C@@H]2O[C@@]3(C)CC[C@H]4[C@H](C)CC[C@@H]([C@H]1C)[C@@]24OO3` [Artemether], the “MALAT1 nuclear FISH intensity” value was -0.163.

For `C[C@@H](O)[C@H]1C(=O)N2C(C(=O)O)=C(SCCNC=N)C[C@H]12` [Imipenem], the “MALAT1 nuclear FISH intensity” value is -0.735. Under `CC(=O)C1=C(O)C=C2Oc3c(C(C)=O)c(O)c(C)c(O)c3[C@@]2(C)C1=O` [(+)Usnic acid] stands 0.525.

With `C[C@]12CC[C@@H]3c4ccc(O)cc4CC[C@H]3[C@@H]1CC[C@@H]2O` [Estradiol], the “MALAT1 nuclear FISH intensity” value was -0.859. For `NCCc1c[nH]cn1` [Histamine], the “MALAT1 nuclear FISH intensity” value was -0.47. Under `Cc1ccc(C(=O)COC(=O)c2cccc(NC(=O)c3ccc([N+](=O)[O-])cc3[N+](=O)[O-])c2)cc1` stands -0.607. Under `CCCCCC(=O)/C=C/C=C\C/C=C\C/C=C\CCCC(=O)O` [15-Ketoicosatetraenoic acid] stands 0.0827.

With `C[N+](C)(C)CCOC(=O)CCC(=O)OCC[N+](C)(C)C`, the “MALAT1 nuclear FISH intensity” value is -3.13 (active). Under `CC(C)NCC(O)c1cc(O)cc(O)c1` (centres undefined) [Metaproterenol Hemisulfate (Orciprenaline)] stands -0.344; under `CN(C)CCC(c1ccc(Br)cc1)c1ccccn1` (centres undefined) [Brompheniramine Maleate], 0.169; under `CC(C)(S)[C@@H](N)C(=O)O` [Penicillamine (D-Penicillamine)], 0.684.

Turning to `CCCCCCCCCCC[C@@H](C[C@@H]1OC(=O)[C@H]1CCCCCC)OC(=O)[C@H](CC(C)C)NC=O` [Orlistat (Tetrahydrolipstatin)], the “MALAT1 nuclear FISH intensity” value is -0.315. `N[C@@H]1CONC1=O` [Cycloserine]: the “MALAT1 nuclear FISH intensity” value is -1.65.

For the compound `CC(C)NNC(=O)c1ccncc1` [Iproniazid Phosphate], the “MALAT1 nuclear FISH intensity” value was 0.405. Under `N#C/C(=C\c1ccc(O)c(O)c1)C(=O)NCc1ccccc1` stands 1.04. Under `CCCCCCCCCCCCCCCC(=O)O[C@@H]1[C@@H](O)[C@@H](O)[C@@H]([C@H](NC(=O)[C@@H]2C[C@@H](CCC)CN2C)[C@H](C)Cl)O[C@@H]1SC` stands -1.32; under `C#C[C@]1(O)CC[C@H]2[C@@H]3CCC4=Cc5oncc5C[C@]4(C)[C@H]3CC[C@@]21C` [Danazol], 0.553. Under `COC1=C(OC)C(=O)c2ccccc2C1=O` [2,3-Dimethoxy-1,4-naphthoquinone] stands -3.84 (active); under `C[C@]12C=CC(=O)C=C1CC[C@@H]1[C@@H]2[C@@H](O)C[C@@]2(C)[C@H]1CC[C@]2(O)C(=O)CO` [Prednisolone], -0.657. Take `O=C1CCCC(=O)C1C(=O)c1ccc(C(F)(F)F)cc1[N+](=O)[O-]` [Nitisinone]: the “MALAT1 nuclear FISH intensity” value is -0.16. Under `CC(C)C[C@H](NC(=O)[C@@H](COC(C)(C)C)NC(=O)[C@H](Cc1ccc(O)cc1)NC(=O)[C@H](CO)NC(=O)[C@H](Cc1c[nH]c2ccccc12)NC(=O)[C@H](Cc1cnc[nH]1)NC(=O)[C@@H]1CCC(=O)N1)C(=O)N[C@@H](CCCNC(=N)N)C(=O)N1CCC[C@H]1C(=O)NNC(N)=O` [Goserelin Acetate] stands 0.613.

On to `Cc1c(C(=O)Nc2ccc(N3C[C@@H](C)O[C@@H](C)C3)nc2)cccc1-c1ccc(OC(F)(F)F)cc1`, for which the “MALAT1 nuclear FISH intensity” value is 0.333. For the compound `CN(C)c1nc(N(C)C)nc(N(C)C)n1` [Altretamine], the “MALAT1 nuclear FISH intensity” value is 0.0822. Under `NC[C@H]1O[C@H](O[C@H]2[C@H](O)[C@@H](O[C@H]3O[C@H](CO)[C@@H](O)[C@H](N)[C@H]3O)[C@H](N)C[C@@H]2N)[C@H](N)C[C@@H]1O` [Tobramycin] stands -1.1; under `COc1ccc2[nH]c([S@@+]([O-])Cc3ncc(C)c(OC)c3C)nc2c1` [Esomeprazole Potassium], 0.0157; under `Cc1ccc(Nc2nccc(N(C)c3ccc4c(C)n(C)nc4c3)n2)cc1S(N)(=O)=O`, 0.577. Under `Clc1ccc2nsnc2c1NC1=NCCN1` stands -0.0216; under `NNCCc1ccccc1` [Phenelzine Sulfate], 1.52; under `C[C@@H](O)[C@H]1C(=O)N2C(C(=O)O)=C(S[C@@H]3CN[C@H](CNS(N)(=O)=O)C3)[C@H](C)[C@H]12` [Doripenem], -0.886. Under `NS(=O)(=O)c1cc2c(cc1Cl)NCNS2(=O)=O` [Hydrochlorothiazide] stands -1.71. As for `c1ccc2c(c1)CCCC2C1=NCCN1` (centres undefined), the “MALAT1 nuclear FISH intensity” value was -0.177. As for `COC(=O)C1=C(C)NC(C)=C(C(=O)OC(C)C)C1c1cccc2nonc12` (centres undefined) [Isradipine], the “MALAT1 nuclear FISH intensity” value is 0.295.

Regarding `CCN(CC)CC(=O)Nc1c(C)cccc1C`, the “MALAT1 nuclear FISH intensity” value was -0.424.

Consider `CC1=C(/C=C/C(C)=C/C=C/C(C)=C\C(=O)O)C(C)(C)CCC1` [13-cis retinoic acid], for which the “MALAT1 nuclear FISH intensity” value is -0.46. Regarding `CCCN[C@H]1CCc2nc(N)sc2C1` [Pramipexole Dihydrochloride Monohydrate], the “MALAT1 nuclear FISH intensity” value was -0.69. Take `CN1CCN(CCCN2c3ccccc3Sc3ccc(C(F)(F)F)cc32)CC1` [Trifluoperazine]: the “MALAT1 nuclear FISH intensity” value was 1.61.

In the case of `O=C1Cc2cc(CCN3CCN(c4nsc5ccccc45)CC3)c(Cl)cc2N1` [Ziprasidone], the “MALAT1 nuclear FISH intensity” value is 0.361.

For `CC(C)(C(=O)NCC(F)(F)C(F)(F)F)C(=O)N[C@@H]1C(=O)Nc2ccccc2-c2ccccc21`, the “MALAT1 nuclear FISH intensity” value was -1.46.

On to `COc1cc(-c2ccc(=O)[nH]n2)ccc1OC(F)F` [Zardaverine], for which the “MALAT1 nuclear FISH intensity” value was 1.07.
